Results reported in PubChem BioAssay AID2685 (National Center for Advancing Translational Sciences (NCATS), 2010).
Among all 320,000 compounds or so, about 2,100 (0.66%) were called active. Roughly 53% stayed inconclusive and do not appear here. The call rests on the fitted dose curve; in most records, active means well fitted inhibition curve with a large enough effect in the signal ratio, with a control signal flat (not every such curve was filed as active); inconclusive means small, poorly fitted or top-dose-only effect, or effect the other way, or a change in a side signal; inactive means flat fitted curve, though single readings scatter; the % refers to the signal ratio. The entries come from a sample that favours actives as a whole.

Assay: qHTS Assay for Lipid Storage Modulators in Drosophila S3 Cells;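 on cell number change: cells counted by Cell Tracker Red CMTPX staining in the red channel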; on lipid storage change, negative = inhibition: on the % scale 0 is the no-effect control and ±100 the full control effect
Settings: BODIPY lipid droplet fluorescence, 18-24 h, cells fed with added oleic acid; cell number change: measured here: cell count max response; series mostly up to 46.1 µM; lipid storage change, negative = inhibition: at the top concentration
Method in brief: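 Drosophila S3 cells loaded with oleic acid (400 uM, as added) and compounds at several concentrations; lipid droplets imaged by 488-nm laser-scanning cytometry, 500–530 nm intensity and object ratio to cell channel. Percent activity normalized to 20 uM Triacsin C.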
Potency means the concentration at half of the fitted maximal effect.

SMILES | outcome | cell number change | Potency | lipid storage change, negative = inhibition
Cc1cc(NS(=O)(=O)c2c(C)[nH]c(=O)[nH]c2=O)ccc1Br | – | – | – | 7.03% (inactive)
COc1cccc(CC(NC(C)=O)C(=O)NC2CCN(C(=O)c3ccc(Cl)cc3)CC2)c1 (stereo unspecified) | – | -13.3% | 3.26 µM (active) | –
CC1CC(Nc2ccccc2)=CC(=O)O1 (stereo unspecified) | inactive | – | – | –
CCc1c(C)nc(N)n2c(SCC(=O)N3CCN(c4ccccc4F)CC3)nnc12 | inactive | -1.8% | – | –
C=CCNC(=O)NC(=O)COC(=O)/C(C#N)=C/c1cc(C)n(CC(C)C)c1C | – | 19.6% | – | -18% (inactive)
CN(C)S(=O)(=O)N1CCN(S(=O)(=O)N2CCOCC2)CC1 | – | 6.09% | – | 0.943% (inactive)
c1ccc(-c2cn(C[C@H]3CC[C@@H]([C@@H]4CC[C@H](Cn5cc(-c6ccccc6)nn5)O4)O3)nn2)cc1 | – | -7.49% | – | -0.0556% (inactive)
COc1cc2c(cc1OC)CN(c1nc(-c3cccnc3)nc3ccccc13)CC2 | – | 13.3% | – | 13.7% (inactive)
CCOC(=O)c1sc2nc3n(c(=O)c2c1C)CCCCC3 | – | -6.59% | – | 14.1% (inactive)
COc1ccc(C(=O)Nc2ccc(NC(C)=O)cc2)cc1S(=O)(=O)N1CCCCC1C (stereo unspecified) | – | -5.58% | – | -18.6% (inactive)
Cc1ccc(S(=O)(=O)N2CCCCC2CCNC(=O)C(=O)NCc2ccccc2)cc1 (stereo unspecified) | – | – | – | 28.7% (inactive)
COc1ccc(C(CC(=O)O)NS(=O)(=O)c2ccc(C)cc2)cc1OC (stereo unspecified) | – | -5.13% | – | -9.46% (inactive)
CCOC(=O)c1sc(NC(=O)OC)c(C(=O)OC)c1C | – | 11.2% | – | -9.1% (inactive)
S=C1NCCOCCOCCOCCOCCN1 | – | 20.5% | 13 µM (active) | –
COc1nc(N/N=C/c2ccc(-c3cccc([N+](=O)[O-])c3)o2)nc(N2CCOCC2)n1 | – | -9.45% | – | 7.42% (inactive)
Cc1cc(Cl)c2oc(C(=O)N(C)CC3CCOCC3)c(C)c2c1 | – | -6.12% | – | 5.8% (inactive)
CCN1CCN(Cc2ccc(NC(=O)c3ccc(C)c(/C=C/c4cnc(Nc5cc(N6CCNCC6)nc(C)n5)cn4)c3)cc2C(F)(F)F)CC1 | – | -17.2% | 18.4 µM (active) | –
CCc1cccc2c(C(=O)COC(=O)c3cccc(S(=O)(=O)N(C)C4CCCCC4)c3)c[nH]c12 | – | 6.53% | – | -20% (inactive)
O=C1/C(=C/c2ccccc2)SC(=S)N1CC(=O)N1CCCCC1c1cccnc1 (stereo unspecified) | inactive | 6.85% | – | –
O=C(O)c1cccc(Oc2ccccc2[N+](=O)[O-])c1 | – | -2.25% | – | 9.92% (inactive)
CN1/C(=C\C(=O)c2cccc([N+](=O)[O-])c2)Sc2ccccc21 | – | -22.2% | 1.84 µM (active) | –

SMILES | outcome | cell number change | Potency | lipid storage change, negative = inhibition
COc1cc2ccccc2cc1C(=O)NC(=S)Nc1cc(C(=O)O)ccc1C | inactive | -26.2% | – | –
COCc1nnc(NS(=O)(=O)c2ccc(F)cc2)s1 | – | -4.6% | – | 6.26% (inactive)
O=C1Nc2ccccc2N(O)N1c1cc(-c2cccc(Cl)c2)no1 | inactive | – | – | –
CSc1nnc(-c2ccccc2)n1C | – | -0.435% | – | -1.83% (inactive)
CC(C)C1Oc2ccccc2N(CC(=O)N(Cc2ccncc2)Cc2ccco2)C1=O (stereo unspecified) | – | -0.805% | – | 0.319% (inactive)
Cn1c(CNC(=O)OC(C)(C)C)nnc1SCc1c(Cl)cccc1Cl | – | -2.58% | – | 6.49% (inactive)
COc1cccc(C(=O)Nc2nnc(-c3ccccc3)s2)c1 | – | 0.556% | – | -1.19% (inactive)
Cc1ccsc1/C=N/N=C/c1sccc1C | – | -16.1% | 18.4 µM (active) | –
COc1cc(C2CC(=O)Oc3c(C(CCN4CCN(c5ccccc5)CC4)c4ccc(N(C)C)cc4)c(OC)cc(OC)c32)cc(OC)c1OC (stereo unspecified) | inactive | -0.692% | – | –
O=[N+]([O-])c1ccc(N2CCCC2)nc1N1CCCC1 | – | 16.9% | – | -1.16% (inactive)
COc1ccc(C2=NC(C)(C)Cc3cc(OC)c(OC)cc32)cc1 | inactive | -1.73% | – | –
CN(Cc1ccccc1)C(=O)COc1ccccc1Cl | – | 10.4% | – | -17.2% (inactive)
Cc1c(NC(=O)CSCc2c(F)cccc2Cl)c(=O)n(-c2ccccc2)n1C | – | 19% | – | 5.12% (inactive)
COC(C(=O)Nc1ccnn1C1CCN(Cc2nccs2)CC1)c1ccccc1 (stereo unspecified) | – | -27.2% | 18.4 µM (active) | –
CC1CCN(CCNC(=S)Nc2ccc(Cl)cc2)CC1 | – | 5.06% | – | 0.944% (inactive)
O=C(Nc1cccc2ccccc12)c1cccc(F)c1 | inactive | -3.54% | – | –
COc1ccc(OC)c(NC(=O)CN(Cc2ccc(Cl)cc2)S(C)(=O)=O)c1 | – | 1.52% | – | -6.37% (inactive)
CC(=O)Nc1ccc(NC(=O)CSc2ccc([N+](=O)[O-])cn2)cc1 | inactive | 0.135% | – | –
CC(O)c1nc2ccc(C(=O)O)cc2[nH]1 (stereo unspecified) | – | -0.214% | – | -2.22% (inactive)
CC(=O)OCC(OC(C)=O)C(OC(C)=O)C(OC(C)=O)C(=O)Nc1ccccc1 (stereo unspecified) | – | 13.3% | – | -3.16% (inactive)
CC1CC1C(=O)Nc1nc(-c2ccccn2)cs1 (stereo unspecified) | inactive | – | – | –

SMILES | outcome | cell number change | Potency | lipid storage change, negative = inhibition
COC(CNC(=O)CN1CCN(Cc2ccc(F)cc2Cl)C1=O)OC | inactive | -2.41% | – | –
Cc1ccc(CSc2ncnc3c2cnn3-c2ccc(C)cc2)cc1 | – | -6.49% | – | -9.41% (inactive)
O=C(c1cccnc1)N1CCN(S(=O)(=O)c2ccc(Cl)cc2)CC1 | – | -4.89% | – | -0.561% (inactive)
CCN(c1ccc(NC(=O)COC(=O)c2ccc(C)c(S(=O)(=O)N3CCOCC3)c2)cc1)C(C)C | – | -6.95% | 23.1 µM (active) | –
O=C(Nc1ccccc1C(=O)OC1CCOC1=O)c1ccco1 (stereo unspecified) | inactive | 2.86% | – | –
Cc1ccc(NC(=O)Cn2c(O)c(N=NC(N)=O)c3ccccc32)cc1 | – | -8.5% | – | -14.8% (inactive)
O=C(Nc1ccccc1)Nc1nnc(Cc2ccc(F)cc2)s1 | – | 14% | 0.103 µM (active) | –
Cc1ccccc1S(=O)Cc1ccc(C(=O)NCCCN2CCCCC2)o1 (stereo unspecified) | – | -18.3% | 4.11 µM (active) | –
CCOC(=O)C1=C(Nc2ccccc2)CC(C)(O)C(C(=O)OCC)C1c1ccc(Cl)cc1 (stereo unspecified) | – | 12.7% | 1.16 µM (active) | –
CC(C)(C)OC(=O)NOCC(=O)N(Cc1ccccc1)CC(O)COc1ccccc1 (stereo unspecified) | – | -1.25% | 7.31 µM (active) | –
Cc1ccc(CSCCNC(=O)CSCc2ccc([N+](=O)[O-])cc2)cc1 | inactive | – | – | –
O=C(O)CC(C(=O)Nc1ccc(Cl)cc1Cl)C1CCCO1 (stereo unspecified) | – | 5.73% | – | 9.88% (inactive)
C/C(=N\NC(=O)c1ccc(-c2ccccc2)cc1)C1C(=O)c2ccccc2C1=O | – | 2.31% | – | -10.9% (inactive)
O=C1c2ccccc2C(=O)N1CCCOc1ccccc1 | – | -1.01% | – | 28.1% (inactive)
Cc1cccc(C)c1NC(=O)C(C)N1CCCC1 (stereo unspecified) | – | 0.595% | – | -11.2% (inactive)
Cc1ccc(S(=O)(=O)c2nc(-c3ccccc3Cl)oc2NCCCN2CCOCC2)cc1 | inactive | – | – | –
CCC(=O)Nc1nnc(SCCOC)s1 | inactive | – | – | –
NC(=O)CCCc1nc(-c2ccccc2Cl)no1 | – | -20.4% | – | -1.99% (inactive)
Oc1c(N=Nc2ccc(F)cc2)ccc2ccccc12 | – | -26.4% | 4.11 µM (active) | –
Cc1cccc(N2CCN(C(=O)CC(NC(=O)c3ccccc3Cl)c3ccccc3)CC2)c1C (stereo unspecified) | – | -1.65% | 10.3 µM (active) | –
